# The supplement of paper PMC10849652
# About 8,800 targets were measured; listed, in parts, are those with a hit and a random draw of the rest. About 0.5% of all pairs of compound and target were hits. Values without a mark were called inactive.
# How the values were obtained:
# Assay in all cases: log2 fold change, soluble protein after heating vs DMSO (PISA); higher = thermal stabilisation; K562 lysate, 10 uM; active = over 0.2 and 3.5 SD of the protein, either way, in both replicates (recomputed)
# vemurafenib = compound: CCCS(=O)(=O)Nc1ccc(F)c(C(=O)c2c[nH]c3ncc(-c4ccc(Cl)cc4)cc23)c1F [vemurafenib]
# In short: (§1)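 K562 pellets were dounce-homogenised in PBS pH 7.4 containing 1 mM MgCl2, and the crude extract, at 1 mg/mL protein, was exposed to 10 μM compound for 30 min. Aliquots were heated for 3 min across 48°C-58°C, pooled, brought to 0.5% NP-40 at 4°C and spun at 21,000xg for 90 min, with the supernatant taken as soluble protein. TMTpro 16plex LC-MS/MS with equalised channel sums quantified that protein. Values are log-two fold changes in thermal stability relative to solvent controls, taken from duplicates.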
# [1] = compound: CCCS(=O)(=O)Nc1ccc(F)c(C(=O)c2c[nH]c3ncc(Cl)cc23)c1F
# In short: as §1
# barasertib = compound: CCN(CCCOc1ccc2c(Nc3cc(CC(=O)Nc4cccc(F)c4)[nH]n3)ncnc2c1)CCOP(=O)(O)O [barasertib]
# In short: as §1
# [2] = compound: CC[C@@H]1C(=O)N(C)c2cnc(Nc3ccc(C(=O)NC4CCN(C)CC4)cc3OC)nc2N1C1CCCC1
# In short: as §1
# volasertib = compound: CC[C@@H]1C(=O)N(C)c2cnc(Nc3ccc(C(=O)N[C@H]4CC[C@H](N5CCN(CC6CC6)CC5)CC4)cc3OC)nc2N1C(C)C [volasertib]
# In short: as §1
# [3] = compound: CCn1c(C(=O)N(C2CC2)C2CC2)cc2c3c(ncn3C)c(Nc3cc(C)n(C)n3)nc21
# In short: as §1
# [4] = compound: CCn1cc(-c2ccnc3[nH]c(-c4cccc(CN(C)C)c4)cc23)c(-c2ccc(NC(=O)N(C)C)cc2)n1
# In short: as §1
# [5] = compound: CN1CCC(CNc2ccc3ncc(-c4cccc(OC(F)(F)F)c4)n3n2)CC1
# In short: as §1
# saracatinib = compound: CN1CCN(CCOc2cc(OC3CCOCC3)c3c(Nc4c(Cl)ccc5c4OCO5)ncnc3c2)CC1 [saracatinib]
# In short: as §1
# sotrastaurin = compound: CN1CCN(c2nc(C3=C(c4c[nH]c5ccccc45)C(=O)NC3=O)c3ccccc3n2)CC1 [sotrastaurin]
# In short: as §1
# alvocidib = compound: CN1CC[C@H](c2c(O)cc(O)c3c(=O)cc(-c4ccccc4Cl)oc23)[C@H](O)C1 [alvocidib]
# In short: as §1
# Tubastatin A = compound: CN1CCc2c(c3ccccc3n2Cc2ccc(C(=O)NO)cc2)C1 [Tubastatin A]
# In short: as §1
# [6] = compound: CNC(=O)C1=CC=CC=C1NC2=NC(=NC=C2Cl)NC3=C(C=C(C=C3)N4CCOCC4)OC
# In short: as §1
# defactinib = compound: CNC(=O)c1ccc(Nc2ncc(C(F)(F)F)c(NCc3nccnc3N(C)S(C)(=O)=O)n2)cc1 [defactinib]
# In short: as §1
# [7] = compound: CNc1nc(-c2ccc3c(N)n[nH]c3c2)cc(N2C[C@@H](C(=O)NC3CCCCC3)CC[C@H]2C)n1
# In short: as §1
# encorafenib = compound: COC(=O)N[C@@H](C)CNc1nccc(-c2cn(C(C)C)nc2-c2cc(Cl)cc(NS(C)(=O)=O)c2F)n1 [encorafenib]
# In short: as §1
# [8] = compound: COC(=O)[C@H](CCSC)NC(=O)C1=C(C=C(C=C1)NC[C@H](CS)N)C2=CC=CC=C2
# In short: as §1
# alisertib = compound: COc1cc(Nc2ncc3c(n2)-c2ccc(Cl)cc2C(c2c(F)cccc2OC)=NC3)ccc1C(=O)O [alisertib]
# In short: as §1
# [9] = compound: COc1cc2nc(-c3cc(F)ccc3O)nc(N[C@@H]3CNC[C@H]3C(C)(C)O)c2cc1OC
# In short: as §1
# gefitinib = compound: COc1cc2ncnc(Nc3ccc(F)c(Cl)c3)c2cc1OCCCN1CCOCC1 [gefitinib]
# In short: as §1
# UniProt Q8WUX2, sequence (Q8WUX2 whole entry, looked up): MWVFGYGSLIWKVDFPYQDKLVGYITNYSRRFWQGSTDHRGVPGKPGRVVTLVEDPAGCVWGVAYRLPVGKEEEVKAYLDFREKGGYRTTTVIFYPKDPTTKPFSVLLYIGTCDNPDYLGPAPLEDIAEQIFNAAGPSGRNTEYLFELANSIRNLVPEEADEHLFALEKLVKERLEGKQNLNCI
# UniProt Q8TAP6, sequence (Q8TAP6 whole entry, looked up): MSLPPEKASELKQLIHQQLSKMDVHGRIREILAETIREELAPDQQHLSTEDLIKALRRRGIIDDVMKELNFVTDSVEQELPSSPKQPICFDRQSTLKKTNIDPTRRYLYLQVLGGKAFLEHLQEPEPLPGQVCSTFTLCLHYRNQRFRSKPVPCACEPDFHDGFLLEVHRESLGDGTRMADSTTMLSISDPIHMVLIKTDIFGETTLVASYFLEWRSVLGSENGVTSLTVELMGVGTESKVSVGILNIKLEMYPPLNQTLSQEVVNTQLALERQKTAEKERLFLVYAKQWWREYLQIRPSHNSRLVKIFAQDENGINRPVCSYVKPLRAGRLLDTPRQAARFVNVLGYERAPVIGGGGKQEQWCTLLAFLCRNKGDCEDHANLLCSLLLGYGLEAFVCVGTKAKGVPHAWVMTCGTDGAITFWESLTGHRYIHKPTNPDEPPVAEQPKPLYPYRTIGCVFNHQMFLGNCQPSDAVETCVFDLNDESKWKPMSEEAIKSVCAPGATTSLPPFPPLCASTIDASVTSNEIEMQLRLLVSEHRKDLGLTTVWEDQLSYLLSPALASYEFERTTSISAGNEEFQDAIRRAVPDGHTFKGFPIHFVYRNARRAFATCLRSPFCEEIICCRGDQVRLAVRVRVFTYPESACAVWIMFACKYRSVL
# UniProt Q8N4J0, sequence (Q8N4J0 whole entry, looked up): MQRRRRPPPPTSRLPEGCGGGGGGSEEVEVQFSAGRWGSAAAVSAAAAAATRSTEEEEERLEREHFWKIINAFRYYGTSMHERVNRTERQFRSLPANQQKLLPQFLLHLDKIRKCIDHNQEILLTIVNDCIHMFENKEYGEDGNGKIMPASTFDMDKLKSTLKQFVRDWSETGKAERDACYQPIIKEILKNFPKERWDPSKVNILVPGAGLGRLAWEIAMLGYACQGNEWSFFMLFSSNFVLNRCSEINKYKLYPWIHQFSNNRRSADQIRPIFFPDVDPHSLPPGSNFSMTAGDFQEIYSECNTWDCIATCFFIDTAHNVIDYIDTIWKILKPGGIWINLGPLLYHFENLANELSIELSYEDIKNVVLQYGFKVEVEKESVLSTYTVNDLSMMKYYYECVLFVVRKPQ
# UniProt Q6P4E1, sequence (Q6P4E1 whole entry, looked up): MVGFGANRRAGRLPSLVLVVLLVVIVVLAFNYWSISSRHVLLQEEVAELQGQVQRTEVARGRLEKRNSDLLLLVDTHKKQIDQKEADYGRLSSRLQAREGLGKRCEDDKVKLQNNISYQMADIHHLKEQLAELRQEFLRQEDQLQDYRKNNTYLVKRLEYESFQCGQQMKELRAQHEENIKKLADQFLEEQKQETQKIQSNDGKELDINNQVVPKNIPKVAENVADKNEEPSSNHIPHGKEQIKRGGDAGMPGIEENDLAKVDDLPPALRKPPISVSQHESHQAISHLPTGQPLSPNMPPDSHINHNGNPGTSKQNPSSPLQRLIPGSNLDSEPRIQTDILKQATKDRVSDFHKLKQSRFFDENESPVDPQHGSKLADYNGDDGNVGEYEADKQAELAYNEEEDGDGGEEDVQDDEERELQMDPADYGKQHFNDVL
# UniProt P98196, sequence (P98196 whole entry, looked up): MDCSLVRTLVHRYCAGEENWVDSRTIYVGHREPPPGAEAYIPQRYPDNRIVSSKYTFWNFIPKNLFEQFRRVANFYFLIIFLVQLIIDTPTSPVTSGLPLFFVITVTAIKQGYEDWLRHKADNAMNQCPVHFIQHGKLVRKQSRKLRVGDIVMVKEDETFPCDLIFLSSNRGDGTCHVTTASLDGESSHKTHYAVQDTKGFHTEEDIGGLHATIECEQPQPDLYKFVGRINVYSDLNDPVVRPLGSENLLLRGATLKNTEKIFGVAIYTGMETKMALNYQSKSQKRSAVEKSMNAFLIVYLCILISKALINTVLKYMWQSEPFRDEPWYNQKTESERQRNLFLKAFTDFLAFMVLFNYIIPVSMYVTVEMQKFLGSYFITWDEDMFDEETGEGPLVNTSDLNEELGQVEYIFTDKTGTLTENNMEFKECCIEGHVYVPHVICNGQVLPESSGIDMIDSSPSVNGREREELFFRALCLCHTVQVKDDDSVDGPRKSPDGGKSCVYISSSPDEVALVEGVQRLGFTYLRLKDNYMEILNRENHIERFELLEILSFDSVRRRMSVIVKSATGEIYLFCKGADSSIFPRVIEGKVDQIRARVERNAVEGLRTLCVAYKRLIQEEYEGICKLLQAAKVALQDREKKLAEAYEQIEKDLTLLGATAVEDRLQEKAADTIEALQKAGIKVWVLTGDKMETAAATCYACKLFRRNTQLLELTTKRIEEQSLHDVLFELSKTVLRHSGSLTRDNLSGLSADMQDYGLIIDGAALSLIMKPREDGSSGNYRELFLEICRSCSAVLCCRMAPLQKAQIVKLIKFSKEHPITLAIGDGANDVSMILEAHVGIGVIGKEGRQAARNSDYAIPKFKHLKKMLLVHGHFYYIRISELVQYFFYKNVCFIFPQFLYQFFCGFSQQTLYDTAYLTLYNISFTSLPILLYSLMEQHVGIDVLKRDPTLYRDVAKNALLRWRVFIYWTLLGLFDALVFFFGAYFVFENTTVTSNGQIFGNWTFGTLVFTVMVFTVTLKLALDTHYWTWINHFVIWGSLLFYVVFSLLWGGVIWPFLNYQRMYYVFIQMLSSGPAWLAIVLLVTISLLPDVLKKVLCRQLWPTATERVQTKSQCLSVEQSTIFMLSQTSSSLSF
# UniProt Q86WA6, sequence (Q86WA6 whole entry, looked up): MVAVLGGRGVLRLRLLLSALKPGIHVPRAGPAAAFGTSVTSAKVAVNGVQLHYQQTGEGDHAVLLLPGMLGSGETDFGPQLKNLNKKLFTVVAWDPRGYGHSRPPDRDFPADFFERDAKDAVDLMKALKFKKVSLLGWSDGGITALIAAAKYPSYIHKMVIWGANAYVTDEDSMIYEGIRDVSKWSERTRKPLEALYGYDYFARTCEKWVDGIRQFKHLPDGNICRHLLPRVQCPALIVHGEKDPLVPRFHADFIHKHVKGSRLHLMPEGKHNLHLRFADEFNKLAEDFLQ
# UniProt Q9Y4P1, sequence (Q9Y4P1 whole entry, looked up): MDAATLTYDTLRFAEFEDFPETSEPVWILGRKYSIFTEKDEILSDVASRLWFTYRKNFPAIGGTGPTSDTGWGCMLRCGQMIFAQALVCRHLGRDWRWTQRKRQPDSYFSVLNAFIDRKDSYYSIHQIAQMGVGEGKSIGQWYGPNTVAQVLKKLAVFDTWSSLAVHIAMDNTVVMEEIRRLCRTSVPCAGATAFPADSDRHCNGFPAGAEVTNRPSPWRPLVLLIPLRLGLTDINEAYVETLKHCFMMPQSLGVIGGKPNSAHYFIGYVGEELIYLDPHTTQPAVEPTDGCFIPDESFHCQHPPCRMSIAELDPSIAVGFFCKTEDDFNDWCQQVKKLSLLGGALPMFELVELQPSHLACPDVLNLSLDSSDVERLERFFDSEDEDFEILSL
Target,log2 fold change (vemurafenib),log2 fold change [1],log2 fold change (barasertib),log2 fold change [2],log2 fold change (volasertib),log2 fold change [3],log2 fold change [4],log2 fold change [5],log2 fold change (saracatinib),log2 fold change (sotrastaurin),log2 fold change (alvocidib),log2 fold change (Tubastatin A),log2 fold change [6],log2 fold change (defactinib),log2 fold change [7],log2 fold change (encorafenib),log2 fold change [8],log2 fold change (alisertib),log2 fold change [9],log2 fold change (gefitinib)
CASC4 (UniProt Q6P4E1),0,0.02,-0.02,0.009,0.017,0.022,-0.05,-0.008,-0.003,-0.004,-0.03,0.054,0.011,-0.064,-0.044,0.128,-0.012,0.035,-0.004,0.086
ATP11A (UniProt P98196),-0.035,-0.015,0.006,0.019,0.026,0,-0.116,0.024,-0.01,0.063,-0.002,-0.047,-0.021,-0.017,-0.022,0.028,-0.065,-0.083,0.01,0.031
ATG4B (UniProt Q9Y4P1),0.036,0.04,0.047,0.012,-0.05,0.008,0.148,-0.105,0.043,0.039,0.052,-0.129,0.025,0,-0.025,0,-0.018,0.053,0.02,-0.071
CHAC2 (UniProt Q8WUX2),-0.028,-0.004,-0.006,-0.044,0.006,0.02,0.649 (active),-0.154,-0.018,-0.031,0.223,0.019,0.092,0.028,0.019,0.06,0.003,-0.039,-0.007,0
BPHL (UniProt Q86WA6),-0.13,0.013,0.058,0.015,0,0.069,0.063,0,-0.058,0.084,0.004,-0.006,-0.048,0.036,-0.137,-0.002,0.004,0.085,-0.028,0.009
CARNMT1 (UniProt Q8N4J0),0.04,0.008,-0.012,-0.013,-0.005,-0.044,-0.422 (active),0.063,0.04,0.017,-0.167,0.045,-0.021,-0.03,-0.021,0.051,0.015,-0.022,0.026,0.009
CHCHD1 (UniProt Q96BP2),0.157,-0.025,-0.002,0.028,-0.001,-0.075,1.08 (active),-0.338,0.032,0.16,0.494,0.046,0.028,-0.033,0.087,-0.018,-0.042,0.003,0.023,0.228
CEP76 (UniProt Q8TAP6),-0.099,-0.023,0.085,-0.093,0,-0.026,-0.04,0.053,0.047,0.085,-0.031,-0.015,0.03,0.084,-0.023,-0.006,0.005,0.002,0,0.001
